Source: PubChem BioAssay (several laboratories)
This is a sample that favours compounds with a hit; in the whole collection about 2.4% have one here.
TLR9-MyD88 inh = inhibitors of TLR9-MyD88 association in cells, primary screen, cell-based, CHO, BLA complementation, fluorescence; CCF4 FRET ratio; inhibition, % at 4.98 µM; AID 504734, 2011; Toll-like receptor 9 (Homo sapiens) + Myeloid differentiation primary response protein …; 0.21% of 340,000 active;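 active = inhibition above the mean over all tested compounds plus 3 SD, cut at about 21% in these data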;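 note: 0% = DMSO only wells and 100% = clavulanate BLA inhibitor control wells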
CRFBP-R2 block = antagonists of CRF-BP/CRF-R2 complex, primary screen, cell-based, HEK293, calcium dye fluorescence, uHTS; CRF-induced calcium fluorescence; inhibition, % at 11.8 µM; 0.59% of 350,000 active;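 active = inhibition of the ligand-induced calcium signal above about 50% at the single tested concentration, limit read from the data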
TLR4-MyD88 BLA = inhibitors of TLR4-MyD88 association in cells, primary screen, cell-based, HeLa CL3-4, BLA complementation, FRET ratio. Toll-like receptor 4 (Homo sapiens) + Myeloid differentiation primary response protein …. HeLa CL3-4 TLR4/MyD88 BLA complementation. inhibition, % at 8.4 µM. 0.18% of 200,000 active; in the data active = inhibition above about 25%;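 note: 0% = vehicle and 100% = reference inhibitor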
ABHD5 PLIN5 PPI = ABHD5-PLIN5 interaction inhibitors, primary screen, cell lysate, split luciferase complementation, luminescence | Perilipin-5 (Homo sapiens) + 1-acylglycerol-3-phosphate O-acyltransferase ABHD5 (Homo … | Split G. princeps luciferase complementation, 4 h | inhibition, % at 4 µM | 0.78% of 360,000 active;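 active = inhibition above the mean inhibition across every tested compound plus 3 SD, cut at about 22% in these data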;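 note: 0% = DMSO only wells and the 100% control is not disclosed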
m5-HT2A agonist = mouse Htr2a agonists via beta-arrestin recruitment, primary screen, cell-based, luminescence; AID 624169, 2012; activation, % at 7.6 µM; 5-hydroxytryptamine receptor 2A (Mus musculus), P35363; 0.66% of 360,000 active; CHO-K1 mHTR2A beta-arrestin complementation; percent of 30 µM serotonin response;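 active = activation above a run cutoff, the mean activation of all tested compounds plus 3 SD, cut at about 14% in these data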;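 note: 0% = plate median of compound wells and 100% = 30 µM serotonin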
NOD2 RIPK2 PPI = NOD2-RIPK2 binding disruptors in cells, primary screen, fluorescence, CHO cells, BLA complementation | Receptor-interacting serine/threonine-protein kinase 2 (Homo sapiens), O43353 | CCF4 ratio | inhibition, % at 4.98 µM | 0.38% of 360,000 active | AID 624267, 2012; in the data active = inhibition above about 21%;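 note: 0% = vehicle only and 100% = reference blocker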
ABHD5 PLIN5 conf = ABHD5-PLIN5 interaction inhibitors, confirmation, biochemical, luminescence; shares compounds with ABHD5 PLIN5 PPI; inhibition, % at 4 µM; 67% of 2,200 active; AID 651612, 2012; in the data active = inhibition above about 23%;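 note: 0% = DMSO vehicle wells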
HNF4 split-luc = HNF4 dimerization inhibitors, counter-screen for ABHD5-PLIN5 interaction inhibitor project, biochemical, split-luciferase complementation, luminescence | shares compounds with ABHD5 PLIN5 PPI | inhibition, % at 4 µM | 77% of 2,200 active | AID 651674, 2012;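 active = mean inhibition across replicate wells exceeding the computed hit threshold, cut at about 13% in these data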;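 note: light from luciferase halves that rejoin when HNF4 fusion proteins dimerize; 0% = DMSO only wells and the 100% control is not given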
Target sequence (P41235 whole entry, looked up, the tested form may be a part): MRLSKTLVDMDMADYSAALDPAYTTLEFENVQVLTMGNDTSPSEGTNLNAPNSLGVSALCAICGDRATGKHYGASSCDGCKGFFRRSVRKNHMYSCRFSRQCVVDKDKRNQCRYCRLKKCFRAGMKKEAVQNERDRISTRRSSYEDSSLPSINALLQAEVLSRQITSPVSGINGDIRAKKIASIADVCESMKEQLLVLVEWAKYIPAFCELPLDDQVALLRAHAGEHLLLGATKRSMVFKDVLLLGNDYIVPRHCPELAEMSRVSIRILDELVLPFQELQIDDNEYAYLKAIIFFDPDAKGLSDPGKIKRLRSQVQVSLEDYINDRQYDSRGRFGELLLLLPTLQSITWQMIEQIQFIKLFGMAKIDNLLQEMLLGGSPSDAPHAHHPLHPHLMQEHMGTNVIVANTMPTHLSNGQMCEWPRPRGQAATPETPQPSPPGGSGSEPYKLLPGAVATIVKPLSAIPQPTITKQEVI
Active calls of the source: *; . = no result given; ! = a repeat was not active.

SMILES	TLR9-MyD88 inh	CRFBP-R2 block	TLR4-MyD88 BLA	ABHD5 PLIN5 PPI	m5-HT2A agonist	NOD2 RIPK2 PPI	ABHD5 PLIN5 conf	HNF4 split-luc
COC(=O)C[C@H]1CC[C@@H]2[C@H](COC[C@H](O)CN2S(=O)(=O)c2ccccc2OC)O1	.	.	.	-3	10	-6	.	.
O=C(/C=C/c1ccc2c(c1)OCCO2)c1ccccc1	.	17	.	27*	1	-4	56*	43*
COc1ccc(-c2sc3cc(OC)ccc3c2-c2ccc(OCCN3CCCCC3)cc2)cc1	.	.	.	25*	-3	4	8	-2
Nc1c(C(=O)Nc2ccccc2)sc2nc3c(c(-c4ccco4)c12)CCC3	5	-4	8	5	8	12	.	.
CCOc1cc(/C=C2\CN(CC)C/C(=C\c3ccc(O)c(OCC)c3)C2=O)ccc1O	10	-4	.	83*	-9	17	94*	81*
Cc1ccc(CNC(=O)c2cccc3c2C(=O)c2ccc(N4CCOCC4)cc2S3(=O)=O)cc1	7	19	.	5	7	8	.	.
CCCCC(=O)N(C)c1c(C)nc2ccc(C(=O)N3CCN(c4ccccc4)CC3)cn12	.	.	.	-1	-5	-3	.	.
CCCCn1c(=NC(=O)c2ccco2)c(C(=O)OCC)cc2c(=O)n3cccc(C)c3nc21	0	-12	.	37*	5	-12	10	14*
CCc1sc(C(=O)NCCc2ccc(S(N)(=O)=O)cc2)cc1C	2	0	.	-3	0	-7	.	.
Fc1ccc(CSc2ccc3nnc(-c4cccs4)n3n2)cc1	-1	2	-7	5	-5	-11	.	.
COc1ccccc1C(=O)/C=C/c1ccc(N2CCCCC2)c([N+](=O)[O-])c1	9	18	3	37*	-4	1	64*	67*
C[C@@H](NC(=O)c1nc[nH]c1C(=O)N[C@@H](Cc1ccccc1)C(=O)OCc1ccccc1)c1ccccc1	-2	-6	-4	-17	0	2	.	.
Cc1ccc(-c2csc(Nc3ccc(S(N)(=O)=O)cc3)n2)o1	2	22	7	32*	-2	-5	65*	100*
O=c1[nH]c(/C=C/c2ccc([N+](=O)[O-])cc2)c([N+](=O)[O-])c(=O)[nH]1	-7	0	.	50*	-6	-14	85*	79*
COc1cc2ccccc2cc1C(=O)O	-10	1	6	0	0	-8	.	.
CNC(=S)N(CCc1c(C)[nH]c2ccc(F)cc12)Cc1ccco1	-12	-7	.	2	-3	-2	.	.
NC(=O)c1ccc(-n2c(CCC(=O)O)ccc2-c2cccs2)cc1	12	9	-21	31*	1	-10	0	40*
COc1ccc(C(C)(O)c2nc(-c3cccc(O)c3)cs2)cc1 (stereo not given)	.	.	.	-2	5	-2	.	.
Cn1cccc1/C=C1\CC(C(C)(C)C)C/C(=C\c2cccn2C)C1=O (stereo not given)	4	-119	14	25*	0	5	12	26*
CC(C)[C@H](NC(=O)[C@@H]1Cc2ccccc2CN1)C(=O)NC1CCCCC1	-1	-1	.	-2	-7	4	.	.
O=[N+]([O-])c1ccc(C2CC(c3ccccc3)=Nc3ccccc3S2)cc1 (stereo not given)	-5	-13	.	79*	-5	4	26*	88*
O=C(N/N=C/C=C/c1ccco1)/C(=C/c1ccccc1)NC(=O)c1ccccc1	4	3	12	33*	0	-3	52*	49*
Cc1c(CN(C)C(=O)C2CCC(=O)N(Cc3ccccc3F)C2)[nH]c2ccccc12 (stereo not given)	-2	-1	.	-4	-1	3	.	.
O=C(/C(=C/c1ccccc1)n1cncn1)c1ccc(Cl)cc1Cl	0	-62	-2	33*	2	-3	90*	57*
CCOc1ccccc1-c1ccc(C(=O)NCc2ccc(Cl)cc2)o1	.	.	.	-3	-6	1	.	.
SMILES	TLR9-MyD88 inh	CRFBP-R2 block	TLR4-MyD88 BLA	ABHD5 PLIN5 PPI	m5-HT2A agonist	NOD2 RIPK2 PPI	ABHD5 PLIN5 conf	HNF4 split-luc
CCOC(=O)/C(C#N)=C/c1c[nH]c2ccccc12	0	9	5	4	0	-1	.	.
Cc1cccc(N=C2NC(=O)/C(=C/C=C/c3ccco3)S2)c1	0	31	3	25*	-4	-8	48*	34*
Cc1nn(-c2ccccn2)c2nc(-c3cccs3)cc(C(=O)NCc3ccco3)c12	18	23	12	35*	2	2	14	15*
O=C(/C=C/c1ccccc1)c1ccc2ccccc2c1	-4	-18	.	53*	0	-4	76*	63*
COc1ccc(OC)c(/C=C/C(=O)c2ccc(Cl)cc2)c1	13	17	14	49*	-1	1	72*	55*
CC(C)(C)n1nnnc1C(c1ccccc1)N1CCN(c2ncc(C(F)(F)F)cc2Cl)CC1 (stereo not given)	.	.	.	-10	-5	-3	.	.
O=C(NC1CCCC1)C(c1ccccc1)n1c(-c2ccc3c(c2)CCO3)nc2ccccc21 (stereo not given)	.	.	.	-5	3	15	.	.
Cc1ccccc1C(=O)O/N=C(\N)c1ccccc1	-4	5	.	-6	5	-3	.	.
CCSc1nnc(-c2c[nH]c3ccccc23)o1	-4	13	.	98*	2	5	5	4
Cc1ccc(C)c(S(=O)(=O)C(C#N)c2nc3ccccc3nc2N2CCCC2)c1 (stereo not given)	14	9	13	3	1	-15	.	.
CC/C(=C(\c1ccccc1)c1ccc(OCCN(C)C)cc1)c1ccccc1	16	-9	.	38*!	-3	6	72*	26*
O=C(/C=C/c1ccc([N+](=O)[O-])cc1)c1ccco1	-5	-37	.	33*	0	2	91*	91*
O=C(O)c1cccc2c1-c1ccc([N+](=O)[O-])cc1C2=O	-6	10	.	-1	-2	4	.	.
